# In PubChem BioAssay:
# For part of these data: Measured potencies and affinities stand elsewhere. The source made the active and inactive calls.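 Rule for the calls, unless noted: active = fitted half-maximal concentration within the tested dose range, moderate curve steepness, a statistically real signal drop, and little compound fluorescence or tag-binding interference; inactive = the rest.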
# Experiments:
# [1] = molecular target: Cell division control protein 42 homolog (Homo sapiens) (UniProt P60953); experiment: inhibition of fluorescent GTP binding to constitutively active Cdc42 – biochemical, multiplex bead flow cytometry, Bodipy-FL-GTP, dose response (AID 1333)
# Sequence of Cell division control protein 42 homolog (Homo sapiens) (P60953 whole entry, looked up): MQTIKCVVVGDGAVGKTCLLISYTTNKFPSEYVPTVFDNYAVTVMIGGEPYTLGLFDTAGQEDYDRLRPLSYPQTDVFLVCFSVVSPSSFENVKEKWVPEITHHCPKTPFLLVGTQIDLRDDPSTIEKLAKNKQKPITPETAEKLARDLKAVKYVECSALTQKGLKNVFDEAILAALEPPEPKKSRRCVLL
# [2] = molecular target: Cell division control protein 42 homolog (Homo sapiens) (UniProt P60953); experiment: inhibition of fluorescent GTP binding to wildtype Cdc42 – biochemical, multiplex bead flow cytometry, Bodipy-FL-GTP, dose response (AID 1334;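 active = fitted half-maximal concentration within the tested range, moderate curve steepness, significant signal drop, and little compound fluorescence or bead-linkage interference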); details: bead-based flow cytometry, Bodipy-FL-GTP binding to GST-Cdc42; at 100 µM (top of the series) unless noted
# [3] = molecular target: GTPase HRas (Homo sapiens) (UniProt P01112); experiment: Ras wt fluorescent GTP loading blockade – biochemical, wildtype, multiplex bead flow cytometry, dose response (AID 1335;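 active = fitted half-maximal concentration within 10 nM to 100 µM, steepness 0.5 to 2, significant signal drop, low assay interference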); details: bead-based flow cytometry, Bodipy-GTP binding to GST-Ras; at 100 µM (top of the series) unless noted
# Sequence of GTPase HRas (Homo sapiens) (P01112 whole entry, looked up): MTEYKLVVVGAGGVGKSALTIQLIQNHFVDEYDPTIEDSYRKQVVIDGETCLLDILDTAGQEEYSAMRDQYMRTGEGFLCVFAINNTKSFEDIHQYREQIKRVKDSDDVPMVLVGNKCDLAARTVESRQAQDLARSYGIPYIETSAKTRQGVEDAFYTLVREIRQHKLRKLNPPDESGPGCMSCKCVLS
# [4] = test system: Ras-related protein Rab-7a (dog), GTP binding; experiment: blockers of fluorescent GTP binding to Rab7 – biochemical, wildtype, multiplex bead flow cytometry, dose response (AID 1336; call rule not given here)
# [5] = molecular target: Ras-related C3 botulinum toxin substrate 1 (Homo sapiens) (UniProt P63000); experiment: inhibition of wildtype Rac1 nucleotide loading – biochemical, multiplex bead flow cytometry, dose response (AID 1340;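 active = dose curve with midpoint inside tested range, moderate steepness, plateau gap beyond fit error, low compound glow and bead-link interference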); details: GST-Rac1 beads, Bodipy-FL-GTP binding; at 100 µM (top of the series) unless noted
# [6] = molecular target: GTPase HRas (Homo sapiens) (UniProt P01112); experiment: blockade of GTP loading onto mutant Ras – biochemical, activated mutant, multiplex bead flow cytometry, dose response (AID 1341;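 active = dose-response curve with midpoint inside the tested range, moderate steepness, significant amplitude and little compound fluorescence or bead-attachment interference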;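 note: GST-tagged constitutively activated Ras mutant immobilized on beads and multiplexed with other GTPases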)
Structure (SMILES),outcome [1],"fluorescence, percent of control (lower = inhibition) [2] [%]","GTP binding, percent of control [3] [%]",outcome [4],"GTP binding signal, raw median fluorescence (lower = inhibition) (MCF (arbitrary fluorescence units)) [5]",outcome [6]
COc1ccccc1CNCc1sc(C(=O)O)cc1C,inactive,61.8,85.7,inactive,35.2,inactive
COc1ccc(C2(CNC(=O)C(c3ccccc3)c3ccccc3)CCOCC2)cc1OC,inactive,34,80.6,inactive,276,inactive
CN(C)/C=C(\C#N)C(N)=C(C#N)C#N,inactive,38.1,82.8,inactive,259,inactive
COc1ccc(CN2CCN(CCc3ccccc3)C(CCO)C2)c(O)c1 (stereo not given),inactive,40.6,82.3,inactive,265,inactive
Cc1cc(-c2n[nH]c(=S)n2/N=C/c2cc([N+](=O)[O-])ccc2Cl)n[nH]1,inactive,40.4,54.8,inactive,105,inactive
COc1ccc(C(=O)Nn2c(SCC(=O)c3ccccc3)nc3ccccc3c2=O)cc1,inactive,71.5,119,inactive,135,inactive
COc1cc(/C=C/C(=O)Nc2ccc3nc4n(c(=O)c3c2)CCCC4)cc(OC)c1OC,inactive,32.7,72,inactive,200,inactive
Cc1ccc(C)c(NC(=S)NNC(=O)c2cc3c(s2)CCC(C)C3)c1 (stereo not given),inactive,49.9,67.1,inactive,176,inactive
COc1ccccc1Nc1nc(-c2c(C)nc3ncccn23)cs1,inactive,26.5,57.6,inactive,117,inactive
Cc1noc(NS(=O)(=O)c2ccc(NC(=O)CSc3nnc4c(n3)[nH]c3ccccc34)cc2)c1C,inactive,21.2,32.7,inactive,41.2,inactive
O=C(O)c1nnn(Cc2ccc(Br)cc2)c1C(=O)O,inactive,58.8,80.4,inactive,30.6,inactive
C=CCN1C(=O)/C(=C/c2ccc(N(C)C)cc2)S/C1=N\c1nnc(CC)s1,inactive,74.8,90.2,inactive,231,inactive
O=C(Cn1cnc2cc([N+](=O)[O-])ccc2c1=O)NCc1ccc(Cl)cc1,inactive,34.9,82.3,inactive,192,inactive
CCOC(=O)c1c(CSc2ccccc2)n(C)c2cc(Br)c(OCC(O)CNC(CO)(CO)CO)cc12 (stereo not given),inactive,94.1,147,inactive,320,inactive
Cc1ccc(O)c(N=Cc2cc(Cc3ccccc3)cc([N+](=O)[O-])c2O)c1,inactive,30.7,72.6,inactive,111,inactive
O=C(C#Cc1ccccc1F)c1ccc([N+](=O)[O-])cc1,inactive,49.8,179,inactive,104,inactive
Cc1ccc(C2=NN(CCC(=O)NCc3ccc4c(c3)OCO4)C(=O)CC2)cc1,inactive,51.3,60.2,inactive,207,inactive
Cc1cc(NS(=O)(=O)c2ccc(NC(=O)c3cc4c(=O)n5ccccc5nc4s3)cc2)nc(C)n1,inactive,31.9,77.5,inactive,166,inactive
COc1cc(/C=N/NC(=O)C(Cc2c[nH]c3ccccc23)NC(=O)OCc2ccccc2)cc([N+](=O)[O-])c1O (stereo not given),inactive,29.6,74,inactive,208,inactive
Cc1cc(NC(=O)c2cccc(C(=O)Nc3cc(C)on3)n2)no1,inactive,40,86.3,inactive,296,inactive

Structure (SMILES),outcome [1],"fluorescence, percent of control (lower = inhibition) [2] [%]","GTP binding, percent of control [3] [%]",outcome [4],"GTP binding signal, raw median fluorescence (lower = inhibition) (MCF (arbitrary fluorescence units)) [5]",outcome [6]
CNC(=O)C(C)NS(=O)(=O)c1ccc(F)cc1 (stereo not given),inactive,50.9,66.5,inactive,236,inactive
O=C(N/N=C/c1ccc2nccnc2c1)c1cccc([N+](=O)[O-])c1,inactive,42.7,86.9,inactive,203,inactive
O=c1[nH]c(N/N=C/c2ccc(O)cc2)nc2ccccc12,inactive,31.4,71,inactive,259,inactive
Cc1ccc(C(=O)O)c(NCc2c(C)cccc2C)n1,inactive,58.8,224,inactive,54.1,inactive
O=C(O)c1ccc(COc2ccc(F)cc2)o1,inactive,61.2,87.5,inactive,35,inactive
CCN=C1S/C(=C\c2ccc(OC)c(OCC)c2)C(=O)N1CC,inactive,50.8,60.4,inactive,213,inactive
COc1ccc(OCCN2C(=O)c3ccccc3C2=O)cc1,inactive,35.6,81.5,inactive,240,inactive
COc1cc(NC(=O)c2cccs2)c(OC)cc1NC(=O)CCC(=O)Nc1cccc2ncccc12,inactive,32.3,72.4,inactive,144,inactive
Cc1ccc(OCc2ccc(C(=O)Nc3nc4ccccc4n3Cc3ccccc3)o2)c([N+](=O)[O-])c1,inactive,48.5,60.3,inactive,193,inactive
O=C(Nc1ccc(N2CCOCC2)c(Cl)c1)c1ncn[nH]1,inactive,104,203,inactive,241,inactive
O=C1c2ccccc2C(=O)N1CCCCN(C(=O)c1cc2ccccc2oc1=O)c1ccc(Cl)cc1,inactive,51.3,60.9,inactive,210,inactive
Cc1ccc(C(=O)c2ccccc2C(=O)O)cc1C,inactive,113,141,inactive,93.5,inactive
COc1ccc(-c2nn3c(-c4ccco4)nnc3s2)cc1OC,inactive,39.1,132,inactive,143,inactive
CC1(C)Cc2c(sc(NC(=O)c3ccc(Br)o3)c2C#N)CO1,inactive,49.4,62.3,inactive,212,inactive
CCOc1ccc2c(c1)c(N=NC(=N)N)c(O)n2C,inactive,32.4,70.3,inactive,165,inactive
Cc1ccccc1COc1cccc(C)c1C(=O)O,inactive,58,200,inactive,56.1,inactive
O=[N+]([O-])c1cc(Br)c(O)c(C=Nc2ccc(N3CCOCC3)cc2)c1,inactive,30.7,79.8,inactive,218,inactive
Cc1ccccc1-n1c(SCc2c(C)noc2C)nnc1-c1cccnc1,inactive,104,179,inactive,195,inactive
N#Cc1c(C(F)(F)F)cc(-c2ccc(Cl)cc2)[nH]c1=O,inactive,27.5,66,inactive,178,inactive
COc1cc(CCNc2ccc3nnc(-c4ccccc4)n3n2)cc(OC)c1OC,inactive,34.8,44,inactive,123,inactive

Structure (SMILES),outcome [1],"fluorescence, percent of control (lower = inhibition) [2] [%]","GTP binding, percent of control [3] [%]",outcome [4],"GTP binding signal, raw median fluorescence (lower = inhibition) (MCF (arbitrary fluorescence units)) [5]",outcome [6]
O=c1[nH]c(=O)c2nnc(N/N=C\c3ccc(O)cc3)nc2[nH]1,inactive,32.2,69.1,inactive,147,inactive
CCOC(=O)c1nc(Nc2ccc(C(=O)OC)cc2)c2ccccc2n1,inactive,43.9,115,inactive,128,inactive
Cc1c(NS(=O)(=O)c2ccc3c(c2)Cc2ccccc2-3)c(=O)n(-c2ccccc2)n1C,inactive,30.4,80,inactive,238,inactive
C=CCN(CC=C)S(=O)(=O)c1ccc(C(=O)Nc2nc3c(s2)CCc2ccccc2-3)cc1,inactive,51.4,57.3,inactive,0,inactive
O=S1(=O)N=C(N(CCO)/N=C/c2ccccc2)c2ccccc21,inactive,31.3,63.2,inactive,139,inactive
CCCCN1C(=O)/C(=C/C=C2\N(C)c3ccccc3C2(C)C)SC1=S,inactive,128,134,inactive,235,inactive
Cc1ccc2c(c1)c1nnc(SCC(=O)N3CCCc4ccccc43)nc1n2CC(=O)O,inactive,17.6,37.8,inactive,96.4,inactive
Cc1ccc(OCCn2c(SCC(=O)O)nc3ccccc32)cc1,inactive,59,86.2,inactive,35.2,inactive
CCCCn1c(SCC(=O)c2ccccc2)nc2c1c(=O)[nH]c(=O)n2C,inactive,48.7,61.3,inactive,197,inactive
Cc1ccc(C(C)C)c(OCc2ccccc2C(=O)O)c1,inactive,73.5,87,inactive,48.6,inactive
CCOC(=O)Cn1c(=O)c2c(nc(N3CCCCC3)n2C)n(C)c1=O,inactive,52.2,63.3,inactive,168,inactive
COc1cc2c3nnc(-c4ccc(F)cc4)c-3cn(Cc3cccc(F)c3)c2cc1OC,inactive,38.2,86.4,inactive,293,inactive
COc1cc2[nH]c(=S)nc(NCC3CCCO3)c2cc1OC (stereo not given),inactive,59.4,152,inactive,177,inactive
COc1ccc(/C=N/NC(=O)CSc2n[nH]c(=O)[nH]c2=O)cc1,inactive,53.1,69.6,inactive,0,inactive
Cc1ccc(-n2c3nc(=O)[nH]c(=O)c-3cc3cc([N+](=O)[O-])ccc32)cc1,inactive,34.4,71,inactive,103,inactive
Cc1cc(N/N=C/c2ccc(O)cc2O)nc(-c2ccccc2O)n1,inactive,40.3,48.8,inactive,143,inactive
CSc1nc2ccc(NS(=O)(=O)c3c(Cl)cccc3Cl)cc2s1,inactive,31.2,77.9,inactive,245,inactive
Cc1ccc(Nc2nc(N)c(C#N)c(CC#N)c2C#N)cc1,inactive,36.6,85.9,inactive,224,inactive
CC(C)N(C(=O)Cn1cnc2cc([N+](=O)[O-])ccc2c1=O)C(C)C,inactive,34.2,76.5,inactive,156,inactive
Cc1cc2ccccn2c1C(=O)c1cc([N+](=O)[O-])cc([N+](=O)[O-])c1,inactive,37.4,85.6,inactive,270,inactive
